D3 ag – agonists of human D3 dopamine receptor; D3R DiscoveRx beta-arrestin cells, luminescence, 90 min; AID 652048; P35462; max activation, %; actives 0.58% (n = 410,000); in the data active = max activation above about 30%
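Agonist mode: compounds and dopamine controls were applied to plated cells for 90 min at 37 degrees C after an overnight attachment at 1500 cells/well. Luminescent read-out followed 30 - 60 minutes at room temperature with DiscoveRx detection reagent.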
D1 potentiator – enhances dopamine response at the human D1 receptor; potentiation, % at 10 µM; P21728; AID 504651; actives 0.036% (n = 360,000); HEK293 TREx D1 cells, calcium flux, dopamine EC20 potentiation; in the data active = potentiation above about 30%
Target sequence (P21728 whole entry, looked up): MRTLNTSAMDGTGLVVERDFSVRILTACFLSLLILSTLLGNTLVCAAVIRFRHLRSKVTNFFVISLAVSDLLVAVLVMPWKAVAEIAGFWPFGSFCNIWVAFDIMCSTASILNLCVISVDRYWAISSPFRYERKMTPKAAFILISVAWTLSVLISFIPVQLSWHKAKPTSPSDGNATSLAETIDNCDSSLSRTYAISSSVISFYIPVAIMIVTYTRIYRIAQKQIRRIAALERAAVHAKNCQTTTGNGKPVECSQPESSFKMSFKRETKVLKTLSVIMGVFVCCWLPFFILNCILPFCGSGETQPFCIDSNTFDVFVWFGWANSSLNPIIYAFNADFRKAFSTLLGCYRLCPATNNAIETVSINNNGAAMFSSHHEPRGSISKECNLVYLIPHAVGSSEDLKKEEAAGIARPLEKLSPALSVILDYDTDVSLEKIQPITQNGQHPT
D1 ag – human D1 receptor agonism; P21728; HEK293 T-REx D1 cells, calcium flux, agonist mode; activation, % at 2 µM; actives 1% (n = 360,000); AID 504660; in the data active = activation above about 30%
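Tetracycline-induced HEK293 TREx D1 cells, force-coupled to calcium signalling, were dye-loaded with a no-wash calcium kit. Compound was pin-added after a 10 s baseline. Fluorescence was read kinetically at 1 cycle/s for 180 s, with calcium rises flagged as agonism.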
DRD3 antagonist – D3 dopamine receptor (human) antagonism; P35462; D3R cells, DiscoveRx beta-arrestin luminescence, antagonist mode; stronger effect = lower value; max response, negative = inhibition, %; actives 2.5% (n = 360,000); AID 652054; in the data active = max response below about -50%; inconclusive = no clear call, values can overlap the other calls
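Cells plated overnight at 1500 cells/well, then exposed to library compounds with dopamine controls for 90 minutes at 37 degrees C. DiscoveRx reagent added for 30–60 minutes at room temperature; luminescence read, quantitative HTS format.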
D1 antag – blocks dopamine activation of the human D1 receptor; HEK293 TREx D1 cells, calcium flux, dopamine EC80; stronger effect = lower value; activity change, negative = inhibition, % at 10 µM; actives 3.2% (n = 360,000); P21728; in the data active = activity change below about -30%
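Using tetracycline-induced force-coupled D1 Hek293 cells and a calcium dye, signals were followed for 180 s after compound, then for 180 s after EC80 dopamine, to detect inhibitors.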
Each line names hits and unclear results; the compound was inactive in the other large screens. Compounds with a hit are over-represented: about 6% of the library has one in this group of screens.

CCOC(=O)/C=C(\C)Sc1cc(O)c2ccccc2c1O	DRD3 antagonist -55
COc1ccc(NC(=S)NC(C)Cc2cccs2)cc1 (centres undefined)	none
O=C(Nc1ccc2c(c1)OCCO2)N1CCN(c2ccccc2)CC1	DRD3 antagonist -52, D1 antag -46
O=[N+]([O-])c1ccc(NC2CCN(Cc3ccccc3)CC2)c([N+](=O)[O-])c1	DRD3 antagonist -62.0
O=C(N/N=C/c1c(O)ccc2ccccc12)c1ccc(Br)o1	D1 ag 97
O=C1C2CCCN2C(=O)N1CCN1CCN(c2ccccc2)CC1 (centres undefined)	none
COC(=O)c1cc2ccccn2c2c(C(=O)OC)c(C(=O)OC)cc1-2	none
Cc1cc2ccccc2n1CCNCc1c(C(=O)N2CCOCC2)nc2ccccn12	none
COc1ccc(C(CNC(=O)COc2ccccc2C)N2CCCC2)cc1 (centres undefined)	DRD3 antagonist inconclusive
Clc1ccc2[nH]c3c(NCCCN4CCOCC4)ncnc3c2c1	none
CCCN1CCN(CCNC(=O)Nc2ccccc2Cl)CC1	DRD3 antagonist -76.5
Cc1ccc(Nc2nc(=O)c3cccnc3s2)cc1	DRD3 antagonist -102.4
CCCN(CCC)C(=O)Cn1c(SCc2cccc(C(F)(F)F)c2)nc2cccnc21	none (no result: DRD3 antagonist)
Cc1cc(/C=N/NC(=O)c2cccs2)c(C)n1-c1ccccc1	D1 antag -39.0
COc1ccc(NC(=O)c2oc3c(c2C)-c2nn(Cc4ccccc4Cl)cc2CC3)cc1OC	none (no result: DRD3 antagonist)
CCCCCC(=O)Nc1cccc(S(=O)(=O)NC2=NCCCCC2)c1	none
Cc1ccc(NC(=O)CN2C(=O)CCc3cc(S(=O)(=O)N4CCCCC4)ccc32)cc1N(C)C	none (no result: DRD3 antagonist)
COc1nccnc1NS(=O)(=O)c1ccc(NC(=S)NC(=O)c2ccc(F)cc2)cc1	DRD3 antagonist -65
OC(COc1cccc2ccccc12)CN1CCN(c2ccccc2Cl)CC1 (centres undefined)	DRD3 antagonist -81
Cc1ccc(S(=O)(=O)NC(N)=NCCC[C@@H](N)C(=O)Nc2cc(C(F)(F)F)ccc2Cl)cc1	none (no result: D3 ag, DRD3 antagonist)
Cc1cc(OCC(=O)OCC(=O)NC2CCCCC2C)ccc1Cl (centres undefined)	D1 antag -31.8
CN(C)c1cc(C(F)(F)F)nc(-c2ccccn2)n1	none
Cc1ccc2[nH]c(CSc3nnc(NC(=O)COc4ccccc4Cl)s3)cc(=O)c2c1	none (no result: DRD3 antagonist)
CCCCOc1cccc(C(=O)N(Cc2ccc(C)o2)c2ccccn2)c1	none (no result: DRD3 antagonist)
COc1ccc2c(C)c(CCC(=O)NCc3cccc(Cl)c3)c(=O)oc2c1	none (no result: DRD3 antagonist)
C=CCc1cc(Cl)ccc1OCCCNC(C)C	DRD3 antagonist inconclusive
CC(=O)c1cc(-c2ccc(F)cc2)n(CCC(=O)Nc2nc3c(C)cccc3s2)c1C	none (no result: DRD3 antagonist)
Cc1ccc(NC(=O)N2CCC(c3nc4c(nnn4Cc4cccc(Cl)c4)c(=O)[nH]3)CC2)cc1	D1 antag -47
Cc1cc(OCc2cc(C(=O)N(C)C3CCOCC3)no2)cc(C)c1Cl	none
CCOc1ccc(NC(=O)CSC2=Nc3ccccc3C3=NC(CC(=O)NCc4ccccc4OC)C(=O)N23)cc1 (centres undefined)	none (no result: DRD3 antagonist)
CC(=O)O[C@H]1[C@@H](O)[C@H](O)[C@H](Oc2c(O)c(C)c3c4c2[C@@H](C)CC[C@@H]4[C@@H](C)C[C@H]3C=C(C)C)O[C@H]1C	D3 ag 30 (no result: D1 potentiator, D1 ag, D1 antag)
O=C(NCCN1CCOCC1)c1ccc2c(c1)N(Cc1cccc(F)c1)C(=O)c1ccccc1S2	none
COc1ccc([C@H]2CC(=O)C=C(c3ccc(O)cc3)C2)cc1OC	D1 antag -86.0
COc1cccc(Cn2c(CNC(=O)C(C)C)nc3cccnc32)c1	none (no result: DRD3 antagonist)
COc1ccc(COCC(O)CN2CCN(S(=O)(=O)c3ccc(C(C)C)cc3)CC2)cc1 (centres undefined)	D1 antag -30
S=c1[nH]nc(-c2cccnc2)n1-c1ccc2c(c1)OCCO2	DRD3 antagonist inconclusive, D1 antag -46.2
CC(C)OCCCNC(=O)c1ccc(Br)cc1	none
CCOC(=O)c1cccc(N/C=C/C(=O)c2ccc(OC)c(OC)c2)c1	none
CCOC(=O)Cn1c(=O)n(CC2CCCO2)c2nc(-c3ccc(CC)cc3)nc(C(N)=O)c21 (centres undefined)	none (no result: DRD3 antagonist)
O=[N+]([O-])c1cn(-c2nc(-c3ccco3)cc(C(F)(F)F)n2)cn1	D1 ag 62 (no result: D1 antag)
CCOc1cccc(-c2c(C(=O)N/N=C/c3ccncc3)nnn2-c2nonc2N)c1	none
O=[N+]([O-])c1cc(Br)cc(C=Nc2ccc3c(c2)OCO3)c1O	DRD3 antagonist -78

Screening results (PubChem)
